From the supplement of paper PMC7057948, “A genome-wide approach for identification and characterisation of metabolite-inducible systems” (Nature Communications, 2020)

Assays:
Details in all cases: inducer concentration 5 mM; 6 h; Cupriavidus necator H16; minimal medium + 0.4% gluconate
[1] = tested on: AcoR/P_H16_RS19445 acetoin biosensor (pEH052); assay: relative induction of RFP reporter vs primary effector; higher = stronger activation
Procedure: (§1)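 Orthogonality screen of 21 primary inducers against 21 transcription factor/inducible promoter–mRFP biosensors in C. necator H16 in minimal medium, robotic 96-well format, 5 mM inducer, 30 °C. OD-normalised RFP fluorescence was read 6 h later and expressed as relative induction (%) = 100 × (FL compound − FL uninduced)/(FL primary inducer − FL uninduced); mean of n=4. Cognate pairs (100% by definition) omitted.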

[2] = tested on: AraC/P_araBAD L-arabinose biosensor (pEH176); assay: as above
Procedure: as §1

[3] = tested on: BadR/P_H16_RS27200 cyclohexanecarboxylate biosensor (pEH159); assay: as above
Procedure: as §1

[4] = tested on: BenM/P_H16_RS09790 benzoate biosensor (pEH148); assay: as above
Procedure: as §1

[5] = tested on: FdsR/P_H16_RS03165 formate biosensor (pEH134); assay: as above
Procedure: as §1

[6] = tested on: GabR/P_H16_RS23655 GABA biosensor (pEH256); assay: as above
Procedure: as §1

[7] = tested on: HpdA/P_H16_RS24175 L-tyrosine biosensor (pEH158); assay: as above
Procedure: as §1

[8] = tested on: NahR/P_H16_RS08125 salicylate biosensor (pEH042); assay: as above
Procedure: as §1

[9] = tested on: OapR/P_H16_RS01330 beta-alanine biosensor (pEH147); assay: as above
Procedure: as §1

[10] = tested on: PcaQ/P_H16_RS30145 3,4-dihydroxybenzoate biosensor (pEH161); assay: as above
Procedure: as §1

[11] = tested on: PhgR/P_H16_RS05530 phenylglyoxylate biosensor (pEH155); assay: as above
Procedure: as §1

[12] = tested on: SauR/P_H16_RS13695 sulfonatoacetate biosensor (pEH157); assay: as above
Procedure: as §1

[13] = tested on: TtdR/P_H16_RS10665 tartrate biosensor (pEH083); assay: as above
Procedure: as §1

[14] = tested on: XdhR/P_H16_RS05055 xanthine biosensor (pEH154); assay: as above
Procedure: as §1

[15] = tested on: heterologous L-rhamnose-inducible system; assay: as above
Procedure: as §1

[16] = tested on: heterologous acrylate-inducible system; assay: as above
Procedure: as §1

[17] = tested on: heterologous cumate-inducible system; assay: as above
Procedure: as §1

[18] = tested on: AcoR/P_H16_RS19445 acetoin biosensor (pEH052); assay: relative induction of RFP reporter vs primary effector (background-corrected); higher = stronger activation of the biosensor
Procedure: (§2)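 C. necator H16 strains, each carrying one of 21 transcription factor/inducible promoter–mRFP biosensor plasmids, were grown in minimal medium in 96-well plates (robotic platform). Each was exposed to 46 structurally or metabolically related compounds at 5 mM at 30 °C. OD-normalised RFP fluorescence was read 6 h later and expressed as relative induction (%) = 100 × (FL compound − FL uninduced)/(FL primary inducer − FL uninduced); mean of n=4.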

[19] = tested on: AraC/P_araBAD L-arabinose biosensor (pEH176); assay: as above
Procedure: as §2

[20] = tested on: BenM/P_H16_RS09790 benzoate biosensor (pEH148); assay: as above
Procedure: as §2

[21] = tested on: FdsR/P_H16_RS03165 formate biosensor (pEH134); assay: as above
Procedure: as §2

[22] = tested on: GabR/P_H16_RS23655 GABA biosensor (pEH256); assay: as above
Procedure: as §2

[23] = tested on: HpdR/P_H16_RS18295 3-hydroxypropanoate biosensor (pEH010); assay: as above
Procedure: as §2

[24] = tested on: KynR/P_H16_RS14030 L-kynurenine biosensor (pEH136); assay: as above
Procedure: as §2

[25] = tested on: NahR/P_H16_RS08125 salicylate biosensor (pEH042); assay: as above
Procedure: as §2

[26] = tested on: OapR/P_H16_RS01330 beta-alanine biosensor (pEH147); assay: as above
Procedure: as §2

[27] = tested on: PcaQ/P_H16_RS30145 3,4-dihydroxybenzoate biosensor (pEH161); assay: as above
Procedure: as §2

[28] = tested on: PhgR/P_H16_RS05530 phenylglyoxylate biosensor (pEH155); assay: as above
Procedure: as §2

[29] = tested on: PhhR/P_H16_RS18365 L-phenylalanine biosensor (pEH137); assay: as above
Procedure: as §2

[30] = tested on: SauR/P_H16_RS13695 sulfonatoacetate biosensor (pEH157); assay: as above
Procedure: as §2

[31] = tested on: TtdR/P_H16_RS10665 tartrate biosensor (pEH083); assay: as above
Procedure: as §2

[32] = tested on: XdhR/P_H16_RS05055 xanthine biosensor (pEH154); assay: as above
Procedure: as §2

[33] = tested on: heterologous inducible system pEH002 (rhamnose/acrylate/cumate/itaconate set); assay: as above
Procedure: as §2

[34] = tested on: heterologous inducible system pEH020 (rhamnose/acrylate/cumate/itaconate set); assay: as above
Procedure: as §2

[35] = tested on: heterologous inducible system pEH040 (rhamnose/acrylate/cumate/itaconate set); assay: as above
Procedure: as §2

[36] = tested on: heterologous inducible system pEH086 (rhamnose/acrylate/cumate/itaconate set); assay: as above
Procedure: as §2
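Wherever relative induction of RFP reporter vs primary effector (background-corrected) is given: RFP excited at 585 nm with emission read at 620 nm, culture medium blanks subtracted from fluorescence and absorbance prior to normalisation.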

| SMILES | relative induction of RFP reporter [1] [%] | relative induction of RFP reporter [2] [%] | relative induction of RFP reporter [3] [%] | relative induction of RFP reporter [4] [%] | relative induction of RFP reporter [5] [%] | relative induction of RFP reporter [6] [%] | relative induction of RFP reporter [7] [%] | relative induction of RFP reporter [8] [%] | relative induction of RFP reporter [9] [%] | relative induction of RFP reporter [10] [%] | relative induction of RFP reporter [11] [%] | relative induction of RFP reporter [12] [%] | relative induction of RFP reporter [13] [%] | relative induction of RFP reporter [14] [%] | relative induction of RFP reporter [15] [%] | relative induction of RFP reporter [16] [%] | relative induction of RFP reporter [17] [%] | relative induction of RFP reporter [18] [%] | relative induction of RFP reporter [19] [%] | relative induction of RFP reporter [20] [%] | relative induction of RFP reporter [21] [%] | relative induction of RFP reporter [22] [%] | relative induction of RFP reporter [23] [%] | relative induction of RFP reporter [24] [%] | relative induction of RFP reporter [25] [%] | relative induction of RFP reporter [26] [%] | relative induction of RFP reporter [27] [%] | relative induction of RFP reporter [28] [%] | relative induction of RFP reporter [29] [%] | relative induction of RFP reporter [30] [%] | relative induction of RFP reporter [31] [%] | relative induction of RFP reporter [32] [%] | relative induction of RFP reporter [33] [%] | relative induction of RFP reporter [34] [%] | relative induction of RFP reporter [35] [%] | relative induction of RFP reporter [36] [%] |
| --- | --- | --- | --- | --- | --- | --- | --- | --- | --- | --- | --- | --- | --- | --- | --- | --- | --- | --- | --- | --- | --- | --- | --- | --- | --- | --- | --- | --- | --- | --- | --- | --- | --- | --- | --- | --- |
| C=C(CC(=O)O)C(=O)O [itaconate] | 7.98 | -0.0132 | -0.216 | -0.0396 | -5.89 | -1.61 | -0.159 | 0.0104 | -0.257 | -0.0579 | -0.453 | 0.0423 | -0.0311 | -0.326 | 0.00546 | -0.778 | -0.202 |  |  |  |  |  |  |  |  |  |  |  |  |  |  |  |  |  |  |  |
| O=C(O)/C=C/C(=O)O [fumarate] |  |  |  |  |  |  |  |  |  |  |  |  |  |  |  |  |  | -1.09 | 0.0135 | 0.214 | 12.2 | -0.753 | 0.112 | -0.13 | -0.00283 | 0.456 | 0.0475 | -0.207 | 0.00492 | 0.00629 | 0.78 | 0.739 | 0.00534 | -0.346 | -1.36 | 0.533 |
| CCCC(=O)O [butyric acid] |  |  |  |  |  |  |  |  |  |  |  |  |  |  |  |  |  | -2.08 | -0.0107 | -0.0464 | -1.59 | -2.45 | -0.186 | -0.35 | -0.000826 | -0.94 | 0.636 | -0.41 | -0.461 | 0.0337 | -0.384 | -0.758 | -0.00916 | -1.33 | -0.981 | -0.0776 |
| CCC(=O)O [propanoate] |  |  |  |  |  |  |  |  |  |  |  |  |  |  |  |  |  | -1.68 | -0.00959 | -0.0373 | -1.16 | -3.91 |  | -0.867 | -0.000302 | -1.95 | -0.275 | -0.224 | -0.418 | 0.0421 | -0.423 | -0.832 | -0.00545 | -0.954 | 0.605 | -0.0388 |
